Experimental data published in PMC7819943, “Rice protein-binding microarrays: a tool to detect cis-acting elements near promoter regions in rice”.
In all, about 39,000 sequences were measured (“fluorescence intensity (a.u.)”: median about 4,300, highest 2% from about 39,000 on). The list comes from a sample in which the highest values are over-represented; it also holds similar and randomly drawn sequences.

Target: T1, OsSMF1 (Oryza sativa, UniProt Q6ZLB0 1-436)
T1 sequence: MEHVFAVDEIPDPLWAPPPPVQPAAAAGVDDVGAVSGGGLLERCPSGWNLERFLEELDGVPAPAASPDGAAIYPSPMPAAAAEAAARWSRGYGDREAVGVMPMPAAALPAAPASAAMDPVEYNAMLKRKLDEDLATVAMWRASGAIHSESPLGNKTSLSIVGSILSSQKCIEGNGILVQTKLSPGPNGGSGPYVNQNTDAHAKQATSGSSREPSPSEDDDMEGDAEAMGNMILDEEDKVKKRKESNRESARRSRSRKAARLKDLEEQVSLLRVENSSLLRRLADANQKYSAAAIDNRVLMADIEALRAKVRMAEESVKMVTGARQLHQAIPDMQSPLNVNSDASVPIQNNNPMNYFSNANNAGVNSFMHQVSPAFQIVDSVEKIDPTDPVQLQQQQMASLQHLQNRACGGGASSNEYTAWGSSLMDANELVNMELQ
Test: protein-binding microarray (RPBM); PBS, 2% BSA, 51.3 ng/ul salmon testes DNA, 50 uM zinc acetate, 200 nM TF, 25 C, 1 h; high values mean tight binding
Conditions: protein: recombinant; tags: N-terminal polyhistidine and DsRed monomer fusion (pET32a); chain copies: 2; label: CyDye5-dUTP incorporated in the synthesized complementary strand; 3' TTTTT single-stranded linker to array surface; dsDNA, one strand shown
Procedure, shortened: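 Transcription factors were made in E. coli BL21-CodonPlus as N-terminal fusions to a polyhistidine tag and DsRed, then purified on Ni–NTA. After primer extension with Cy5-dUTP and blocking with 2% BSA, a custom Agilent array was exposed for 1 h at 25 °C to 200 nM protein in PBS, 2% BSA, salmon testes DNA and 50 µM zinc acetate. Washed arrays were scanned on an Axon 4000B, and the binding signal is per-feature fluorescence intensity in arbitrary units.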

Question: Which binding signal does the source give for “TTAATAGTATAGTAAGCAATTGTTGTATGAATTGGCTATTCGGAGTCACCTAGTGCAG” here?
Answer: 27200 fluorescence intensity (a.u.)

Question: How did the binding signal turn out when “AATGACAGGACAACGAGGACACCGTGGATATTAAAGACCCCGGAGTCACCTAGTGCAG” was run?
Answer: 4140 fluorescence intensity (a.u.)

Question: How did the binding signal turn out when “TCCCTGCGAAATTGTACACATCAACACAACATAAGGTCGACGGAGTCACCTAGTGCAG” was run?
Answer: 3700 fluorescence intensity (a.u.)

Question: How did the binding signal turn out when “CAAGAGAAAATAGCCAAAATAATAGCAGTAAGAACACAATCGGAGTCACCTAGTGCAG” was run?
Answer: 15400 fluorescence intensity (a.u.)

Question: “CGAACCGATGGTTGTGATTGTACGTGTCTACCTGATACGTCGGAGTCACCTAGTGCAG” was tested. Which binding signal did it give?
Answer: 5940 fluorescence intensity (a.u.)

Question: Which binding signal does the source give for “TGGGATGATCAAATGACTGCCACACTGTCATGTTCCTCTGCGGAGTCACCTAGTGCAG” here?
Answer: 3610 fluorescence intensity (a.u.)

Question: “AAAAGACTGGAATACGTGGCGAACAAACTTTATTACACAACGGAGTCACCTAGTGCAG” was tested. Which binding signal did it give?
Answer: 6740 fluorescence intensity (a.u.)

Question: How did the binding signal turn out when “AGCCTCTTCCATCTCGAGCCAGCTCATATTGATTATCCAACGGAGTCACCTAGTGCAG” was run?
Answer: 4850 fluorescence intensity (a.u.)

Question: With “ACGGGCACGACGACCGTCGTGCTCACGGCCGCCGACGTCGCGGAGTCACCTAGTGCAG” as the sequence, how does the binding signal read?
Answer: 4140 fluorescence intensity (a.u.)

Question: With “GGCCAGGATGATCGAGCACTTGGTTGTGACACAGAGGGTGCGGAGTCACCTAGTGCAG” as the sequence, how does the binding signal read?
Answer: 3220 fluorescence intensity (a.u.)

Question: With “TAGTAGATAGCTTTGCTCTCTCTCTTCATTTAATATATTCCGGAGTCACCTAGTGCAG” as the sequence, how does the binding signal read?
Answer: 4540 fluorescence intensity (a.u.)

Question: Which binding signal does the source give for “CGTACGGCACCGAGTTATCGCCGCCAGGTCAGTTGGTTTACGGAGTCACCTAGTGCAG” here?
Answer: 3690 fluorescence intensity (a.u.)

Question: Which binding signal does the source give for “CAAGGGAGGAGGGAGAAAGAAAAGGATGGGAGATTTGCTCCGGAGTCACCTAGTGCAG” here?
Answer: 3290 fluorescence intensity (a.u.)

Question: For “TTAATTCTAATGCCACTTAAGCGCAACGTCAACACCACGTCGGAGTCACCTAGTGCAG”, which binding signal is on record?
Answer: 18200 fluorescence intensity (a.u.)

Question: For “CGTGCTCACGAAACCCGATCGATCGGTGATCTGCACCGTCCGGAGTCACCTAGTGCAG”, which binding signal is on record?
Answer: 45200 fluorescence intensity (a.u.)

Question: “CCATGTTCCCAACCCCTCTCCCTCATTTTCCACGCGTATGCGGAGTCACCTAGTGCAG” was tested. Which binding signal did it give?
Answer: 3650 fluorescence intensity (a.u.)

Question: With “TTCTCTACCAGCGGCAGCGGCGGCTGGTAGGGAGGAGGAGCGGAGTCACCTAGTGCAG” as the sequence, how does the binding signal read?
Answer: 4860 fluorescence intensity (a.u.)

Question: Which binding signal does the source give for “TCCTCCCACGCTTCTTCTTCTTCTTCTTCTTCCCTTTCCCCGGAGTCACCTAGTGCAG” here?
Answer: 9800 fluorescence intensity (a.u.)

Question: How did the binding signal turn out when “ATCAGCAACAATCAGGCTCCTGTGCGGTAAGTCCAACATTCGGAGTCACCTAGTGCAG” was run?
Answer: 6700 fluorescence intensity (a.u.)

Question: How did the binding signal turn out when “CTGAGCTGCCACCTCCGCCGCCGCCAGCATGATGGCCTTGCGGAGTCACCTAGTGCAG” was run?
Answer: 42500 fluorescence intensity (a.u.)

Question: With “TTCTTCTTGGTGGTGGTGGGGCCTGGAAACTATGTGACTTCGGAGTCACCTAGTGCAG” as the sequence, how does the binding signal read?
Answer: 4270 fluorescence intensity (a.u.)

Question: For “ATCTTGATATCTGCAACATAAAATGTAACATCAGATTTAACGGAGTCACCTAGTGCAG”, which binding signal is on record?
Answer: 39500 fluorescence intensity (a.u.)

Question: Which binding signal does the source give for “GAGCCACGGTGGAAGGGTATAATCGTAATTTCGCGTATGGCGGAGTCACCTAGTGCAG” here?
Answer: 3370 fluorescence intensity (a.u.)

Question: With “CACGTGTTTTCTCGATGTCCACGTGGTGATGTGGAATTGTCGGAGTCACCTAGTGCAG” as the sequence, how does the binding signal read?
Answer: 14800 fluorescence intensity (a.u.)

Question: “GTTGTCAGTTGGATAGAACCAGTCCAGGAACGTGTGGCCCCGGAGTCACCTAGTGCAG” was tested. Which binding signal did it give?
Answer: 3240 fluorescence intensity (a.u.)

Question: How did the binding signal turn out when “ATGTCAGGATGCCACGTCACACCCTTTCTTTCCCCTCCTCCGGAGTCACCTAGTGCAG” was run?
Answer: 45200 fluorescence intensity (a.u.)

Question: “TTGTTAACTGCTGATGTGTGACCTGACTGTTAAAAGCTGCCGGAGTCACCTAGTGCAG” was tested. Which binding signal did it give?
Answer: 9170 fluorescence intensity (a.u.)

Question: With “AGCTTCATCTGCAATCCTCCGCTGATCTCTCCCTGTCCGGCGGAGTCACCTAGTGCAG” as the sequence, how does the binding signal read?
Answer: 3940 fluorescence intensity (a.u.)

Question: With “CATGTTCGTGCGCCGTCACTACAGGCACCTCGCTGTCAACCGGAGTCACCTAGTGCAG” as the sequence, how does the binding signal read?
Answer: 40100 fluorescence intensity (a.u.)

Question: Which binding signal does the source give for “GTGTCATTTCATTCACTGGTCGGCTATATCTGGGCATATGCGGAGTCACCTAGTGCAG” here?
Answer: 53800 fluorescence intensity (a.u.)

Question: How did the binding signal turn out when “AAATAGTCACACATAAAATACTATTCATATTTTATCATCTCGGAGTCACCTAGTGCAG” was run?
Answer: 13500 fluorescence intensity (a.u.)

Question: Which binding signal does the source give for “AAGTCGTTCACTCGGCAACGTGTCATCCGGATAGACGTTGCGGAGTCACCTAGTGCAG” here?
Answer: 6700 fluorescence intensity (a.u.)

Question: For “TGTGGTGTGTGTGTGGCTGAAACCGCGAGGCCGCCGCGAGCGGAGTCACCTAGTGCAG”, which binding signal is on record?
Answer: 3440 fluorescence intensity (a.u.)

Question: For “GTACGTCGGAAGCAACGGCAGACATGACAGCATATGGCCTCGGAGTCACCTAGTGCAG”, which binding signal is on record?
Answer: 15900 fluorescence intensity (a.u.)

Question: With “TGCAAATTTTCAAAATCGACTACCAGTAGATGTTTACTCCCGGAGTCACCTAGTGCAG” as the sequence, how does the binding signal read?
Answer: 14000 fluorescence intensity (a.u.)

Question: How did the binding signal turn out when “TGAGCCACGCACTGAACACGACCGTTCGATCCCCTCAAGGCGGAGTCACCTAGTGCAG” was run?
Answer: 3810 fluorescence intensity (a.u.)

Question: For “GGCTTCCCGCGCCACAAGCTTTGCCGCCACCTCCTCCTCGCGGAGTCACCTAGTGCAG”, which binding signal is on record?
Answer: 3230 fluorescence intensity (a.u.)

Question: Which binding signal does the source give for “TGATGCTACAATAAACATTTACTAATGACGGATTAATTAGCGGAGTCACCTAGTGCAG” here?
Answer: 3430 fluorescence intensity (a.u.)

Question: How did the binding signal turn out when “TGTTTGTAAAGTAGAGCGTGCATGTGTGCGTTCTTAAGGTCGGAGTCACCTAGTGCAG” was run?
Answer: 3590 fluorescence intensity (a.u.)

Question: How did the binding signal turn out when “TGACACCGTCGCCACCTCGCCACCCATCCATTTCCATTGCCGGAGTCACCTAGTGCAG” was run?
Answer: 3650 fluorescence intensity (a.u.)

Question: With “TAACATCATGTCTAGTTTGTTACCCTATCAAGACTAAAACCGGAGTCACCTAGTGCAG” as the sequence, how does the binding signal read?
Answer: 42600 fluorescence intensity (a.u.)

Question: How did the binding signal turn out when “GCTGGTTTGATTAGATCTTCATCCCACGTGGCATTGACGTCGGAGTCACCTAGTGCAG” was run?
Answer: 25100 fluorescence intensity (a.u.)

Question: For “ATCACGTGATTAAAACAGTAATTATCGAGCACGGAAGGAACGGAGTCACCTAGTGCAG”, which binding signal is on record?
Answer: 40600 fluorescence intensity (a.u.)
